A selection: hits, their analogues and other compounds. The true share with any hit is near 9.3%.
ELG1 genotox – genotoxicity induction in ELG1-luciferase HEK293T cells | AID 504466 | HEK293T ELG1-luciferase reporter, luminescence, 16 h | actives 1.3% (n = 330,000) | Potency, µM (doses to about 46 µM), inactives show top-dose activity change, positive = activation, most hits filed as activators; also: % of control where 0% means no effect; nearly all actives have a fitted effect of over 60% in size
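DMSO vehicle served as control against compound-treated ELG1-luciferase HEK293T cells; exposure lasted 16 hr at 37 °C and 5% CO2, followed by ONE-Glo luminescence detection after 30 min.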
SMN2 splice enh – enhancers of SMN2 splice variant expression | actives 2.8% (n = 210,000) | Potency, µM (highest dose often 46.1 µM), for inactives: at the highest dose activity change, positive = activation, actives largely listed as activators | HEK293 SMN2-luciferase splicing reporter, luminescence, 30-36 h; also: % of control where 0% means no effect; nearly all actives have a fitted effect of over 55% in size
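HEK293 cells carry an SMN2 minigene-luciferase reporter in which exon 7 inclusion puts luciferase in frame. Cells were seeded at 2000 cells/well, attached for 10-12 hours, then exposed to compounds for 30-36 hours at 37C before ONE-Glo luminescence.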
Rab9 promoter act – activates the Rab9 promoter; Huh7 Rab9 promoter-luciferase reporter, luminescence, 24 h; Potency, µM (doses to about 9.22 µM), for inactives: at the highest dose activation, negative = inhibition, usual class: activators; actives 2.8% (n = 320,000); also: % of control where 0% means no effect; nearly all actives have a fitted effect of over 60% in size
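Luciferase signal after 10 min detection reagent at ambient indicates Rab9 promoter upregulation; stably transfected Huh7 cells were treated 24 h with compound in DMSO at 37 °C, 5% CO2.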
NPC1 prom act – activates the NPC1 promoter; Potency, µM (series often up to 9.22 µM), for the others: at the highest dose activation, most hits filed as activators; actives 2.4% (n = 320,000); Huh7 NPC1 promoter luciferase reporter, 24 h; also: % of control where 0% means no effect; nearly all actives have a fitted effect of over 60% in size
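Huh7 reporter cells (NPC1 promoter driving luciferase) are dosed with compound for 24 h at 37 °C, 5% CO2; luciferase detection reagent is then added and luminescence measured after 10 min at ambient temperature.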
ELG1 repair inh – ELG1-dependent DNA repair inhibition; Potency, µM (titrated, usually from 46.1 µM), for inactives: top-dose activity change, negative = inhibition, usual class: inhibitors; actives 2.3% (n = 330,000); HEK293T ELG1-luciferase reporter, luminescence, 16 h; DNA damage induced by 5-fluorouridine; AID 504467; also: % is scaled to controls: 0 for no effect and ±100 for the full control effect; nearly all actives have a fitted effect of over 55% in size
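Reporter activity after DNA damage by 5-fluorouridine is monitored. Compound-treated cells incubate 16 hr at 37 °C, then ONE-Glo is added for 30 min before luminescence reading.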
FLuc counter – inhibits or activates purified firefly luciferase, miR-21 counter-screen. P08659. purified FLuc, Km substrates, luminescence inhibition. Potency, µM (highest dose often 57.5 µM), without a hit: at the highest dose activity change, negative = inhibition, actives largely listed as inhibitors. actives 6.9% (n = 360,000). AID 588342;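 also: plate controls were vehicle for no effect and reference inhibitor for full effect; nearly all actives have a fitted effect of over 55% in size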
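Biochemical qHTS of compounds, final roughly 60 µM downward over six points, against 10 nM purified firefly luciferase using Km concentrations of substrates (10 uM D-luciferin, 10 uM ATP) in Tris acetate pH 7.5 buffer; luminescence output.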
ELG1 FLuc counter – luciferase inhibition in cell-free luciferin readout for ELG1 hits; shares compounds with ELG1 repair inh; actives 3% (n = 350); cell-free firefly luciferase luminescence counter-screen, ViewLux; Potency, µM (highest dose often 46.1 µM), for inactives: at the top dose activity change, negative = inhibition, usual class: inhibitors; also: % is scaled to controls: 0 for no effect and ±100 for the full control effect
ELG1 Luc conf – human ELG1 repair inhibition, luciferase-tagged ELG1 confirmation | shares compounds with ELG1 repair inh | HEK293T ELG1-luciferase levels, luminescence; cells co-treated with 5-fluorouridine | Potency, µM (highest dose often 46.1 µM), without a hit: at the highest dose activity change, negative = inhibition, most hits filed as inhibitors | actives 68% (n = 670) | AID 624248; also: % is scaled to controls: 0 for no effect and ±100 for the full control effect; nearly all actives have a fitted effect of over 55% in size
Target sequence (Q96QE3 whole entry, looked up): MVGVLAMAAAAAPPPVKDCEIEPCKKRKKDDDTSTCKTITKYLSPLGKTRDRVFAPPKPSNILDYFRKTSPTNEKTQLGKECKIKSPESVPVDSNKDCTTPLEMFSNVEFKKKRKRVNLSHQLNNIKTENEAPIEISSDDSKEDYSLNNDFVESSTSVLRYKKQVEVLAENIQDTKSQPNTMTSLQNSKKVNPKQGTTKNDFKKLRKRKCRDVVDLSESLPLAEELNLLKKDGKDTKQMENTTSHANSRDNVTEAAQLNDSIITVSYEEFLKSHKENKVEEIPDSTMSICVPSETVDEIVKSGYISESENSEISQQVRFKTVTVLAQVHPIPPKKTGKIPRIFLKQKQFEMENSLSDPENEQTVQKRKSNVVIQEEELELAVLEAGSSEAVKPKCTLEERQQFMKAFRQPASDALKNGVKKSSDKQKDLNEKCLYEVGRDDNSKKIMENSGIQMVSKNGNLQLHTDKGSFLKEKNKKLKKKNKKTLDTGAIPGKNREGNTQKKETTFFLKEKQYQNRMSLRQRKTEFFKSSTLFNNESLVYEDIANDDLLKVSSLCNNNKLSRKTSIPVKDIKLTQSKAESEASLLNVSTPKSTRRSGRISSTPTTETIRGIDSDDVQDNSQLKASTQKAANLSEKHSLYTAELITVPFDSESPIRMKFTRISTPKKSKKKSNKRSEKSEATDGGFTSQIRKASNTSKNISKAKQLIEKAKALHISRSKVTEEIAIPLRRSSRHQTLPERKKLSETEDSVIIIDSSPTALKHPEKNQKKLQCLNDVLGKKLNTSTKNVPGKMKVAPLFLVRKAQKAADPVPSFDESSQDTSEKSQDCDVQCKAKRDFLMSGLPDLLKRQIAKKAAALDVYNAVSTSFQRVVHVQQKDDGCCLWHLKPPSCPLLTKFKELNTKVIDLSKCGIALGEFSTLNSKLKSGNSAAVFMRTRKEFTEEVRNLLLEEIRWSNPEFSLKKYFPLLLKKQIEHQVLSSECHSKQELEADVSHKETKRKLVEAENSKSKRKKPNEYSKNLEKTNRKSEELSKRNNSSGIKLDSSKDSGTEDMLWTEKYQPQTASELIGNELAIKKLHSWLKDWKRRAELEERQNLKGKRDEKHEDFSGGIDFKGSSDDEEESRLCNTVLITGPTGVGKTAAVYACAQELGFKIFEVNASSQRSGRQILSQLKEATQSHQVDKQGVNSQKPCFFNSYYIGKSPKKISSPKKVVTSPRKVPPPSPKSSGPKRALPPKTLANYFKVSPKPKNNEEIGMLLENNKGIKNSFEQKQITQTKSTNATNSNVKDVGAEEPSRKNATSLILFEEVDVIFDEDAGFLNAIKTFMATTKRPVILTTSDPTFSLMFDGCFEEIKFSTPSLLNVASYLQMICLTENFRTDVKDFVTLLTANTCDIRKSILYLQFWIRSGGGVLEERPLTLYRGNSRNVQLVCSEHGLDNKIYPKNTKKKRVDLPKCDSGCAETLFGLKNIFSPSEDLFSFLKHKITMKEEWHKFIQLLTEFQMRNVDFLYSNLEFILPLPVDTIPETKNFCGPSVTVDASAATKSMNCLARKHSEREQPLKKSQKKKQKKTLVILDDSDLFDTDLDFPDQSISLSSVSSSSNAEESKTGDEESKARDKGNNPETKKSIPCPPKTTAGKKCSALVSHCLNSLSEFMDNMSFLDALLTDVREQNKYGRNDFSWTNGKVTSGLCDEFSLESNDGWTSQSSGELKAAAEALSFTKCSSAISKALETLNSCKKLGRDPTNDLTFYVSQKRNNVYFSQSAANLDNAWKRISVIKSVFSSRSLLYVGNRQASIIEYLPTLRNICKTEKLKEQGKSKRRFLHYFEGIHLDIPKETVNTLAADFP
ELG1-Luc MMS – inhibits ELG1-dependent repair under MMS stimulation in HEK293T cells. shares compounds with ELG1 repair inh. HEK293T luciferase-tagged ELG1 level, MMS stimulated. Potency, µM (highest dose often 46.1 µM), for inactives: top-dose activity change, negative = inhibition, most hits filed as inhibitors. actives 53% (n = 670). AID 624249; also: % is scaled to controls: 0 for no effect and ±100 for the full control effect; nearly all actives have a fitted effect of over 60% in size
ELG1 5-FU – confirmation of ELG1 repair inhibitors: viability with 5FU | Potency, µM (highest dose often 46.1 µM), without a hit: at the highest dose activity change, negative = viability loss, most hits filed as cytotoxic | 670 tested, under 10 active | shares compounds with ELG1 repair inh | cell viability with 5-FU, ELG1-dependent repair;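 also: ELG1-luc HEK293T cells cotreated with 5-fluorouridine at 10 µM final; viability measured 16 h after compound addition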
ELG1 MMS viab – confirmation of ELG1 repair inhibitors: viability with MMS. Cell viability with MMS, ELG1-dependent DNA repair. shares compounds with ELG1 repair inh. actives 33% (n = 670). Potency, µM (doses to about 46.1 µM), for the others: at the highest dose activity change, negative = viability loss, most hits filed as cytotoxic;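 also: ELG1-luc HEK293T cells co-treated with 10 µM MMS; viability read 16 h after compound addition; % is scaled to controls: 0 for no effect and ±100 for the full control effect; nearly all actives have a fitted effect of over 60% in size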
Cell viab unstim – unstimulated viability counter-screen for ELG1 repair hits; cell viability counter-screen, unstimulated, luminescence; Potency, µM (top dose mostly 45.9 µM), without a hit: at the top dose activity change, negative = loss of viability, actives largely listed as cytotoxic; shares compounds with ELG1 repair inh; actives 8% (n = 900);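 also: compound exposure lasted 16 hours before reading; % is scaled to controls: 0 for no effect and ±100 for the full control effect; nearly all actives have a fitted effect of over 55% in size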
FLuc enzyme – inhibits purified firefly luciferase, counter-screen for ELG1 hits; shares compounds with ELG1 repair inh; purified firefly luciferase, luminescence counter-screen; Potency, µM (highest dose often 57.5 µM), without a hit: top-dose activity, negative = inhibition, hits mostly inhibitors; actives 10% (n = 350); AID 624253; also: % is scaled to controls: 0 for no effect and ±100 for the full control effect
Numbers without * were called inactive; u = inconclusive; x = no result given. Calls follow the shape of the dose curve; as a rule, active = well fitted curve in the direction sought with a large enough effect; inconclusive = small, poorly fitted or top-dose-only effect, or another doubt; inactive = no such curve, though single readings can be large; an effect the other way counts as inactive or inconclusive. Potency is read from the fitted curve at half-maximal effect.

SMILES | ELG1 genotox | SMN2 splice enh | Rab9 promoter act | NPC1 prom act | ELG1 repair inh | FLuc counter | ELG1 Luc conf | ELG1-Luc MMS | ELG1 5-FU | ELG1 MMS viab | Cell viab unstim | others
COc1ccc2[nH]c(=O)c(CN(Cc3cccnc3)C(=S)NCC3CCCO3)cc2c1 (stereo unspecified) | -7% | x | -5% | -7% | u | 2% | x | x | x | x | x
N/C(=N\OC(=O)CCCOc1ccc(Cl)cc1Cl)c1ccncc1 | 0% | 7% | -5% | -5% | -2% | u | x | x | x | x | x
O=Cc1cn(CC(=O)Nc2ccc(F)cc2)c2ccccc12 | -9% | -78% | -7% | -4% | 3.7µM* | 0% | -4% | 3.1µM* | -3% | 14µM* | -3%
CC(C)c1ccc(C2(C)NC(=O)N(CC(=O)NC3CCCC(C)C3C)C2=O)cc1 (stereo unspecified) | -4% | x | -5% | -6% | 4% | 5% | x | x | x | x | x
COc1ccc(CNS(=O)(=O)c2ccc(F)c(C(=O)Nc3ccccc3OC)c2)cc1 | 7% | -29% | -4% | 0% | u | 0% | x | x | x | x | x
Oc1ccc(N=Nc2cccc(Cl)c2)cc1C=Nc1ccc(N2CCOCC2)cc1 | 7% | -67% | 0% | 13% | -4% | -17% | x | x | x | x | x
CCOC(=O)c1c(C)[nH]c(C(=O)Nc2cc(OCC)c(N3CCOCC3)cc2OCC)c1C | -1% | x | -4% | 0% | 4.6µM* | 3% | 5.6µM* | 19% | u | 0% | -16%
O=C(COC(=O)C1CC2C=CC1C2)Nc1c(Br)cc([N+](=O)[O-])cc1Br (stereo unspecified) | -2% | x | x | x | 4.6µM* | x | 7.9µM* | 18% | u | u | u
Cc1cc(C)n2nc(SCC(=O)NC(=O)c3ccc(OC(F)F)cc3)nc2n1 | 0% | x | x | x | u | x | x | x | x | x | x
Cc1cc(C)cc(NC(=O)N2CCCC2C(=O)Nc2ccc(-n3cnnn3)cc2)c1 (stereo unspecified) | -1% | 9% | 1% | 0% | u | 0% | u | -8% | u | -1% | 2%
C(=C\c1ccc2ccccc2n1)/c1ccc2ccccc2n1 | x | x | x | x | x | x | x | x | x | x | 3% | ELG1 FLuc counter=39%;FLuc enzyme=0.29µM*
COc1ccc(NC(=O)c2c(N)no[n+]2[O-])cc1 | 14% | -40% | u | 14% | 4.6µM* | -5% | 14% | 5% | 0% | -6% | -4%
CCc1c(C)nc2cc(-c3cc(OC)cc(OC)c3)nn2c1N1CCN(CCN2CCOCC2)CC1 | -6% | 9% | -1% | -8% | 2.6µM* | -10% | 4.4µM* | u | u | 9% | -6%
COc1cc(/C=C/c2nc(N)nc(-c3ccccc3O)n2)cc(OC)c1OC | -1% | 7% | 0% | -2% | 2.9µM* | -12% | 2.2µM* | 7.1µM* | -4% | u | u
Cc1c(NC(=O)c2cc(-c3cccs3)nc3ccccc23)c(=O)n(-c2ccccc2)n1C | -6% | -22% | -5% | -5% | 2.9µM* | -3% | 2.8µM* | 7.9µM* | 3% | u | u | ELG1 FLuc counter=-7%;FLuc enzyme=-13%
COc1ccccc1CCNC(=O)C(=O)NCC1CCCN1S(=O)(=O)c1ccccc1 (stereo unspecified) | -12% | x | 0% | -8% | 4.1µM* | 0% | 14µM* | 16µM* | -3% | u | 22µM*
O=C(O)COc1ccc(C(=O)c2ccccc2)cc1 | 0% | x | -6% | -2% | -12% | u | x | x | x | x | x
O=C(Nc1cccc(C(F)(F)F)c1)C1CCN(S(=O)(=O)c2cccnc2)CC1 | -4% | x | 1% | -1% | -6% | 1% | x | x | x | x | x
CCC(=O)NNC(=O)CCC(=O)Nc1ccccc1 | 2% | u | -1% | -2% | u | -3% | x | x | x | x | x
Cn1ccnc1Sc1ccc(/C=N/NC(=O)c2ccccc2[N+](=O)[O-])cc1[N+](=O)[O-] | 0% | 4% | -2% | 2% | -6% | 1% | x | x | x | x | x
COc1ccc2c(c1)c(CC(=O)Nc1ccccc1OC)c(C)n2C(=O)c1ccc(Cl)cc1 | 1% | -38% | -6% | -4% | -20% | -2% | 10µM* | u | u | u | -3% | ELG1 FLuc counter=3%;FLuc enzyme=3%
Clc1ccc(-c2c[n+](Cc3ccc(Cl)c(Cl)c3)c3n2CCC3)cc1 | -9% | -25% | -11% | -10% | -13% | 1% | x | x | x | x | x
Cc1ccc(NC(=O)/C(Cl)=C\c2ccccc2)cc1 | -5% | 2% | 7% | -5% | 0% | 0% | x | x | x | x | x
NC(=S)NNC(=O)[C@@H]1CCCC[C@@H]1C(=O)O | 1% | 3% | 3% | -1% | -6% | 2% | x | x | x | x | x
CCN(CC(=O)Nc1c(C(=O)OC)[nH]c2ccc(C)cc12)c1ccc2c(c1)OCO2 | -11% | x | -6% | 2% | 4.6µM* | -3% | 7.1µM* | u | u | -1% | u
CCc1ccc(-c2nc(CSCC(=O)N3CCN(c4ccccn4)CC3)c(C)o2)cc1 | -11% | x | -26% | -10% | u | u | x | x | x | x | x
COc1ccccc1CN1CC(C(=O)N2CCOCC2)CCC1=O (stereo unspecified) | 6% | x | 3% | 8% | u | 1% | x | x | x | x | x

Bioassay records: PubChem, National Center for Advancing Translational Sciences (NCATS)
